Measured values published in PubChem BioAssay (NCATS).
Where “and” joins values, the source holds several entries; their conditions need not be identical. Equal values may be shown once. Inconclusive results are not listed. Calls of active or inactive are those of the source. Unless noted, the call rests on the fitted dose curve; in most records, active means well fitted curve in the direction sought with a large enough effect; inconclusive means small, poorly fitted or top-dose-only effect, or another doubt; inactive means no such curve, though single readings can be large; an effect the other way counts as inactive or inconclusive.

Key:
[1] = system: Es-2; test: Primary qHTS to identify gynecologic anti-cancer compounds using libraries of approved drugs and bioactive compounds (AID 1345084); conditions: Gynecologic cancer cell panel viability, ATPlite luminescence, 48 h; series mostly up to 57.5 µM; further: on the % scale 0 is the no-effect control and ±100 the full control effect; nearly all actives have a fitted effect of over 55% in size
Outline: (§1)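 Measured: luminescence after ATPlite addition (15 min, RT). Exposure: 48 h, 37 C, 5% CO2.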

[2] = system: HeLa; test: as above; conditions: Gynecologic cancer cell panel viability, ATPlite luminescence, 48 h; series mostly up to 57.5 µM
Outline: as §1

[3] = system: Hek293T; test: as above; conditions: Gynecologic cancer cell panel viability, ATPlite luminescence, 48 h, control line for the selectivity index; series mostly up to 57.5 µM
Outline: as §1

[4] = system: JEG-3; test: as above; conditions: Gynecologic cancer cell panel viability, ATPlite luminescence, 48 h; series mostly up to 57.5 µM
Outline: as §1

[5] = system: OV90; test: as above; conditions: Gynecologic cancer cell panel viability, ATPlite luminescence, 48 h; series mostly up to 57.5 µM
Outline: as §1

[6] = system: PA-1; test: as above; conditions: Gynecologic cancer cell panel viability, ATPlite luminescence, 48 h; series mostly up to 57.5 µM
Outline: as §1

[7] = system: SKOV3; test: as above; conditions: Gynecologic cancer cell panel viability, ATPlite luminescence, 48 h; series mostly up to 57.5 µM
Outline: as §1

[8] = system: Tov-21-G; test: as above; conditions: Gynecologic cancer cell panel viability, ATPlite luminescence, 48 h; series mostly up to 57.5 µM
Outline: as §1

[9] = system: Tov112D; test: as above; conditions: Gynecologic cancer cell panel viability, ATPlite luminescence, 48 h; series mostly up to 57.5 µM
Outline: as §1

[10] = Drug repurposing screens with cells derived from glioblastoma tumor samples (AID 1345199); conditions: GBM patient neurospheres viability, ATP luminescence, 48 h; further: nearly all actives have a fitted effect of over 40% in size; further: potency means the concentration at half of the fitted maximal effect; on activity, negative = cell killing: on the % scale 0 is the no-effect control and ±100 the full control effect
Outline: (§2)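 Primary testing used CD133+ neurospheres from four GBM patients, seven concentrations, 48 h exposure and ATP-based viability; confirmation added three slower-growing patient lines.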

[11] = system: astro; test: as above; conditions: viability, ATP luminescence, 48 h; series mostly up to 45.9 µM
Outline: as §2

[12] = target: Nuclear receptor subfamily 1 group I member 2 (Rattus norvegicus) (UniProt Q9R1A7); test: qHTS assay for small molecule activators of the rat pregnane X receptor (rPXR) signaling pathway (AID 651751; call rule not given here; further: 0% is about no effect); conditions: rPXR reporter cells, luciferase (One-Glo), 24 h
[13] = qHTS assay for small molecule activators of the human pregnane X receptor (PXR) signaling pathway (AID 720659; call rule not given here; further: 0% is about no effect)
[14] = at 45.9 µM (top of the series), tumour line B
[15] = at 45.9 µM (top of the series), tumour line D
[16] = at 46.1 µM (top of the series), tumour line C
[17] = at 46 µM (top of the series), tumour line A

Chain of Nuclear receptor subfamily 1 group I member 2 (Rattus norvegicus) (Q9R1A7 whole entry, looked up): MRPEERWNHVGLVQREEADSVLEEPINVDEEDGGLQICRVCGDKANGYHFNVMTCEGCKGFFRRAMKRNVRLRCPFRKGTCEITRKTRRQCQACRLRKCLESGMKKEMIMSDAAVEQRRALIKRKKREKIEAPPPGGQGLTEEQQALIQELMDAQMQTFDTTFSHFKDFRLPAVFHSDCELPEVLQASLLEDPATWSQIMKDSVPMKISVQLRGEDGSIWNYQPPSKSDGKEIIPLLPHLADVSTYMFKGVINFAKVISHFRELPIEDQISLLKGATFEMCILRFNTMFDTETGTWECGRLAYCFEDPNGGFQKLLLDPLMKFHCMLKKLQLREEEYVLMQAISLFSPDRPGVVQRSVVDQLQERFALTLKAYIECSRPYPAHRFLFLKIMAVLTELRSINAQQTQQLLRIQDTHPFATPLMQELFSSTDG

CCc1ccc(C(=O)C(C)CN2CCCCC2)cc1 (stereo unspecified)
inactive: Potency [1] | Potency [2] | Potency [3] | Potency [4] | Potency [5] | Potency [6] | Potency [7] | Potency [8] | Potency [9] | activity, negative = cell killing [10, 14] -6.35% | activity, negative = cell killing [10, 15] -22.1% | activity, negative = cell killing [10, 16] -19% | Potency [11]
active: Potency ([10]; tumour line A) 17.8 µM

CC(=O)Nc1ccc(OCC(O)CNC(C)C)cc1 (stereo unspecified)
inactive: Potency [1] | Potency [2] | Potency [3] | Potency [4] | Potency [5] | Potency [6] | Potency [7] | Potency [8] | Potency [9] | activity, negative = cell killing [10, 14] -1.74% | activity, negative = cell killing [10, 15] -7.95% | activity, negative = cell killing [10, 17] -46.4% | activity, negative = cell killing [10, 16] -12.1% | Potency [11]

COC(=O)C(c1ccccc1Cl)N1CCc2sccc2C1 (stereo unspecified)
active: Potency ([10]; tumour line A) 28.2 µM
inactive: Potency [1] | Potency [2] | Potency [3] | Potency [4] | Potency [5] | Potency [6] | Potency [7] | Potency [8] | Potency [9] | activity, negative = cell killing [10, 14] -13.2% | activity, negative = cell killing [10, 15] -12.6% | activity, negative = cell killing [10, 16] 2.17% | Potency [11]

COc1ccc(-c2cc(C(F)F)nn2-c2ccc(S(N)(=O)=O)cc2)cc1F
inactive: Potency [1] | Potency [2] | Potency [3] | Potency [4] | Potency [5] | Potency [6] | Potency [7] | Potency [8] | Potency [9] | activity, negative = cell killing [10, 14] -10.4% | activity, negative = cell killing [10, 15] -9.89% | activity, negative = cell killing [10, 17] -29.7% | activity, negative = cell killing [10, 16] 2.98% | Potency [11]

N#CCC(=O)NN
inactive: Potency [1] | Potency [2] | Potency [3] | Potency [4] | Potency [5] | Potency [6] | Potency [7] | Potency [8] | Potency [9] | activity, negative = cell killing [10, 14] -9.6% | activity, negative = cell killing [10, 15] -5.43% | activity, negative = cell killing [10, 17] -40.8% | activity, negative = cell killing [10, 16] -7.01% | Potency [11]

CC(=O)OCC1=C(C(=O)O)N2C(=O)[C@@H](NC(=O)CSc3ccncc3)[C@H]2SC1
inactive: Potency [1] | Potency [2] | Potency [3] | Potency [4] | Potency [5] | Potency [6] | Potency [7] | Potency [8] | Potency [9] | activity, negative = cell killing [10, 14] -6.44% | activity, negative = cell killing [10, 15] -23.6% | activity, negative = cell killing [10, 17] -34.9% | activity, negative = cell killing [10, 16] -18.9% | Potency [11]

NC(=O)c1ccccc1O
inactive: Potency [1] | Potency [2] | Potency [3] | Potency [4] | Potency [5] | Potency [6] | Potency [7] | Potency [8] | Potency [9] | activity, negative = cell killing [10, 14] -6.32% | activity, negative = cell killing [10, 15] 0.802% | activity, negative = cell killing [10, 17] -27.6% | activity, negative = cell killing [10, 16] 4.05% | Potency [11] | max response [12] -4.39% | outcome [13]

NCCNc1cccc2ccccc12
inactive: Potency [1] | Potency [2] | Potency [3] | Potency [4] | Potency [5] | Potency [6] | Potency [7] | Potency [8] | Potency [9] | activity, negative = cell killing [10, 14] -17.3% | activity, negative = cell killing [10, 15] -24.3% | activity, negative = cell killing [10, 16] -28% | Potency [11] | max response [12] -3.2% and 4.24%
active: Potency ([10]; tumour line A) 20 µM

O=C(O)P(=O)(O)O
inactive: Potency [1] | Potency [2] | Potency [3] | Potency [4] | Potency [5] | Potency [6] | Potency [7] | Potency [8] | Potency [9] | activity, negative = cell killing [10, 14] -0.165% | activity, negative = cell killing [10, 15] -25% | activity, negative = cell killing [10, 17] -23.7% | activity, negative = cell killing [10, 16] 21.2% | Potency [11]

CN1CCN(c2cc3c(cc2F)c(=O)c(C(=O)O)cn3-c2ccc(F)cc2)CC1
inactive: Potency [1] | Potency [2] | Potency [3] | Potency [4] | Potency [5] | Potency [6] | Potency [7] | Potency [8] | Potency [9] | activity, negative = cell killing [10, 14] -7.1% | activity, negative = cell killing [10, 15] -1.79% | activity, negative = cell killing [10, 17] -26.7% | activity, negative = cell killing [10, 16] 5.61% | Potency [11]

CCCN(CCC)S(=O)(=O)c1ccc(C(=O)O)cc1
inactive: Potency [1] | Potency [2] | Potency [3] | Potency [4] | Potency [5] | Potency [6] | Potency [7] | Potency [8] | Potency [9] | activity, negative = cell killing [10, 14] -5.41% | activity, negative = cell killing [10, 15] 6.49% | activity, negative = cell killing [10, 17] -4.85% | activity, negative = cell killing [10, 16] -7.91% | Potency [11] | max response [12] 7.36% and 2.17% | outcome [13]

CC(C)[C@@H]1CC[C@@H](C)CC1=O
inactive: Potency [1] | Potency [2] | Potency [3] | Potency [4] | Potency [5] | Potency [6] | Potency [7] | Potency [8] | Potency [9] | activity, negative = cell killing [10, 14] -6.28% | activity, negative = cell killing [10, 15] -8.45% | activity, negative = cell killing [10, 17] -24.9% | activity, negative = cell killing [10, 16] -8.42% | Potency [11]

CCC(Cc1c(I)cc(I)c(N)c1I)C(=O)O (stereo unspecified)
inactive: Potency [1] | Potency [2] | Potency [3] | Potency [4] | Potency [5] | Potency [6] | Potency [7] | Potency [8] | Potency [9] | activity, negative = cell killing ([10]; at 20 µM (top of the series), tumour line C) 4.71% | activity, negative = cell killing ([10]; at 21.2 µM (top of the series), tumour line B) 4.87% | activity, negative = cell killing ([10]; at 21.2 µM (top of the series), tumour line D) 3.32% | activity, negative = cell killing ([10]; at 21.3 µM (top of the series), tumour line A) -20% | Potency [11]

CC(=O)Oc1ccc(C)cc1
inactive: Potency [1] | Potency [2] | Potency [3] | Potency [4] | Potency [5] | Potency [6] | Potency [7] | Potency [8] | Potency [9] | activity, negative = cell killing [10, 14] -11.7% | activity, negative = cell killing [10, 15] -7.35% | activity, negative = cell killing [10, 17] -28.8% | activity, negative = cell killing [10, 16] -10.6% | Potency [11]
